# Data published in PubChem BioAssay (NCI).
# This is part of a sample that, as a whole, favours compounds with a hit. Of some 83,000 tested, about 20% had one in any assay.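 Single-dose data. Exposure time 48 hours. Values below 10 considered active.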 A number with no mark means an inactive call. The source made the active and inactive calls.
# Legend:
# Assay in all cases: NCI-60 one-dose screen, 48 h (100 = growth as untreated, 0 = no growth, -100 = all killed)
# NCI-H23 lung = system: NCI-H23 lung
# NCI-H226 lung = system: NCI-H226 lung
# NCI-H322M lung = system: NCI-H322M lung
# HOP-62 NSCLC = system: HOP-62 NSCLC
# NCI-H460 lung = system: NCI-H460 lung
# HOP-92 NSCLC = system: HOP-92 NSCLC
# NCI-H522 lung = system: NCI-H522 lung
# A549/ATCC NSCLC = system: A549/ATCC NSCLC
# 786-0 renal = system: 786-0 renal
# COLO 205 colon = system: COLO 205 colon
# DU-145 prostate = system: DU-145 prostate
# K-562 leukemia = system: K-562 leukemia
# MALME-3M melanoma = system: MALME-3M melanoma
# MDA-MB-231 breast = system: MDA-MB-231 breast
# RXF 393 renal = system: RXF 393 renal
# SF-268 CNS = system: SF-268 CNS
# SF-295 CNS = system: SF-295 CNS
# SF-539 CNS = system: SF-539 CNS
# UACC-257 melanoma = system: UACC-257 melanoma
# M14 melanoma = system: M14 melanoma
structure (smiles),measurement,setting,value
Cc1c(N)nc([C@H](CC(N)=O)NC[C@H](N)C(N)=O)nc1C(=O)N[C@H](C(=O)N[C@H](C)[C@@H](O)[C@H](C)C(=O)N[C@H](C(=O)NCCc1nc(-c2nc(C(=O)NCCC[S+](C)C)cs2)cs1)[C@@H](C)O)C(OC1OC(CO)C(O)C(O)C1OC1OC(CO)C(O)C(OC(N)=O)C1O)c1cnc[nH]1 (stereo partly specified),growth,NCI-H23 lung; 10 µM unless noted,37.9% [2.5 µM]
same,growth,NCI-H226 lung; 10 µM unless noted,37.2% [2.5 µM]
same,growth,NCI-H322M lung; 10 µM unless noted,97.1% [2.5 µM]
same,growth,HOP-62 NSCLC; 10 µM unless noted,43.9% [2.5 µM]
same,growth,NCI-H460 lung; 10 µM unless noted,23.1% [2.5 µM]
same,growth,HOP-92 NSCLC; 2.5 µM,-4.74% (active)
same,growth,NCI-H522 lung; 10 µM unless noted,57.3% [2.5 µM]
same,growth,A549/ATCC NSCLC; 10 µM unless noted,52.9% [2.5 µM]
same,growth,786-0 renal; 10 µM unless noted,27.9% [2.5 µM]
same,growth,COLO 205 colon; 10 µM unless noted,87.7% [2.5 µM]
same,growth,DU-145 prostate; 10 µM unless noted,58.7% [2.5 µM]
same,growth,K-562 leukemia; 10 µM unless noted,65.8% [2.5 µM]
same,growth,MALME-3M melanoma; 10 µM unless noted,45.9% [2.5 µM]
same,growth,MDA-MB-231 breast; 10 µM unless noted,99.2% [2.5 µM]
same,growth,RXF 393 renal; 10 µM unless noted,20.5% [2.5 µM]
same,growth,SF-268 CNS; 10 µM unless noted,61.6% [2.5 µM]
same,growth,SF-295 CNS; 10 µM unless noted,8.69% [2.5 µM] (active)
same,growth,SF-539 CNS; 10 µM unless noted,-48.7% [2.5 µM] (active)
same,growth,UACC-257 melanoma; 10 µM unless noted,31.9% [2.5 µM]
C[C@H]1CCC/C=C/[C@@H]2C[C@H](O)C[C@H]2[C@H](O)/C=C/C(=O)O1,growth,NCI-H23 lung; 10 µM unless noted,-1.79% (active)
same,growth,NCI-H226 lung; 10 µM unless noted,-36.3% (active)
same,growth,NCI-H322M lung; 10 µM unless noted,5.77% (active)
same,growth,HOP-62 NSCLC; 10 µM unless noted,4.67% (active)
same,growth,NCI-H460 lung; 10 µM unless noted,8.73% (active)
same,growth,NCI-H522 lung; 10 µM unless noted,-43.6% (active)
same,growth,A549/ATCC NSCLC; 10 µM unless noted,13.1%
same,growth,786-0 renal; 10 µM unless noted,-37.3% (active)
same,growth,COLO 205 colon; 10 µM unless noted,-75.4% (active)
same,growth,DU-145 prostate; 10 µM unless noted,-7.84% (active)
same,growth,K-562 leukemia; 10 µM unless noted,5.56% (active)
same,growth,MALME-3M melanoma; 10 µM unless noted,-73% (active)
same,growth,MDA-MB-231 breast; 10 µM unless noted,-68% (active)
same,growth,RXF 393 renal; 10 µM unless noted,11%
same,growth,SF-268 CNS; 10 µM unless noted,10.3%
same,growth,SF-295 CNS; 10 µM unless noted,20.9%
same,growth,SF-539 CNS; 10 µM unless noted,27.1%
same,growth,UACC-257 melanoma; 10 µM unless noted,13.1%
same,growth,M14 melanoma; 10 µM unless noted,-9.75% (active)
CC[C@@]1(O)C(=O)OCc2c1cc1n(c2=O)Cc2cc3ccccc3nc2-1,growth,NCI-H23 lung; 10 µM unless noted,-26.7% (active)
same,growth,NCI-H226 lung; 10 µM unless noted,-54% (active)
same,growth,NCI-H322M lung; 10 µM unless noted,-19.4% (active)
same,growth,HOP-62 NSCLC; 10 µM unless noted,-10.3% (active)
same,growth,NCI-H460 lung; 10 µM unless noted,-25.8% (active)
same,growth,NCI-H522 lung; 10 µM unless noted,-49% (active)
same,growth,A549/ATCC NSCLC; 10 µM unless noted,-21.1% (active)
same,growth,786-0 renal; 10 µM unless noted,-18.5% (active)
same,growth,COLO 205 colon; 10 µM unless noted,-38% (active)
same,growth,DU-145 prostate; 10 µM unless noted,-31.9% (active)
same,growth,K-562 leukemia; 10 µM unless noted,0.554% (active)
same,growth,MALME-3M melanoma; 10 µM unless noted,-59.5% (active)
same,growth,MDA-MB-231 breast; 10 µM unless noted,28.6%
same,growth,RXF 393 renal; 10 µM unless noted,6.33% (active)
same,growth,SF-268 CNS; 10 µM unless noted,2.82% (active)
same,growth,SF-295 CNS; 10 µM unless noted,-14.4% (active)
same,growth,SF-539 CNS; 10 µM unless noted,-46.4% (active)
same,growth,UACC-257 melanoma; 10 µM unless noted,-17.8% (active)
same,growth,M14 melanoma; 10 µM unless noted,-39% (active)
CCOC(=O)C(NC(=O)C(Cc1ccc(N(CCCl)CCCl)cc1)NC(C)=O)C(C)C (stereo unspecified),growth,NCI-H23 lung; 10 µM unless noted,81%
same,growth,NCI-H226 lung; 10 µM unless noted,90.8%
same,growth,NCI-H322M lung; 10 µM unless noted,95.4%
same,growth,HOP-62 NSCLC; 10 µM unless noted,83.5%
same,growth,NCI-H460 lung; 10 µM unless noted,49.9%
same,growth,HOP-92 NSCLC; 10 µM,98.7%
same,growth,NCI-H522 lung; 10 µM unless noted,64.1%
same,growth,A549/ATCC NSCLC; 10 µM unless noted,56%
same,growth,786-0 renal; 10 µM unless noted,88.6%
same,growth,COLO 205 colon; 10 µM unless noted,66.5%
same,growth,DU-145 prostate; 10 µM unless noted,99.7%
same,growth,K-562 leukemia; 10 µM unless noted,85.6%
same,growth,MALME-3M melanoma; 10 µM unless noted,91.7%
same,growth,MDA-MB-231 breast; 10 µM unless noted,96.8%
same,growth,RXF 393 renal; 10 µM unless noted,96.4%
same,growth,SF-268 CNS; 10 µM unless noted,71.5%
same,growth,SF-295 CNS; 10 µM unless noted,86%
same,growth,SF-539 CNS; 10 µM unless noted,77.3%
same,growth,UACC-257 melanoma; 10 µM unless noted,87.2%
same,growth,M14 melanoma; 10 µM unless noted,84.1%
COc1ccc(OC)c(/C=C/[N+](=O)[O-])c1,growth,NCI-H23 lung; 10 µM unless noted,6.9% (active)
same,growth,NCI-H226 lung; 10 µM unless noted,11.8%
same,growth,NCI-H322M lung; 10 µM unless noted,69.6%
same,growth,HOP-62 NSCLC; 10 µM unless noted,10.5%
same,growth,NCI-H460 lung; 10 µM unless noted,-4.3% (active)
same,growth,HOP-92 NSCLC; 10 µM,-18% (active)
same,growth,NCI-H522 lung; 10 µM unless noted,-64.1% (active)
same,growth,A549/ATCC NSCLC; 10 µM unless noted,28.1%
same,growth,786-0 renal; 10 µM unless noted,-75.2% (active)
same,growth,COLO 205 colon; 10 µM unless noted,-51.6% (active)
same,growth,DU-145 prostate; 10 µM unless noted,19.8%
same,growth,K-562 leukemia; 10 µM unless noted,4.27% (active)
same,growth,MALME-3M melanoma; 10 µM unless noted,24.9%
same,growth,MDA-MB-231 breast; 10 µM unless noted,5.7% (active)
same,growth,RXF 393 renal; 10 µM unless noted,-88.7% (active)
same,growth,SF-268 CNS; 10 µM unless noted,13.1%
same,growth,SF-539 CNS; 10 µM unless noted,-6.84% (active)
same,growth,UACC-257 melanoma; 10 µM unless noted,-12% (active)
same,growth,M14 melanoma; 10 µM unless noted,-11.5% (active)
S=C(SSC(=S)N1CCCCC1)N1CCCCC1,growth,NCI-H23 lung; 10 µM,101%
same,growth,NCI-H23 lung; 100 µM,-5.33% (active)
same,growth,NCI-H226 lung; 10 µM,104%
same,growth,NCI-H226 lung; 100 µM,10.4%
same,growth,NCI-H322M lung; 10 µM,102%
same,growth,NCI-H322M lung; 100 µM,32%
same,growth,HOP-62 NSCLC; 10 µM,110%
same,growth,HOP-62 NSCLC; 100 µM,37.6%
same,growth,NCI-H460 lung; 10 µM,91.9%
same,growth,NCI-H460 lung; 100 µM,-2.57% (active)
same,growth,HOP-92 NSCLC; 10 µM,101%
same,growth,HOP-92 NSCLC; 100 µM,9.88% (active)
same,growth,NCI-H522 lung; 10 µM,87%
same,growth,NCI-H522 lung; 100 µM,-44.2% (active)
same,growth,A549/ATCC NSCLC; 10 µM,93.3%
same,growth,A549/ATCC NSCLC; 100 µM,26.1%
same,growth,786-0 renal; 10 µM,98.7%
same,growth,786-0 renal; 100 µM,-3.71% (active)
same,growth,COLO 205 colon; 10 µM,110%
same,growth,COLO 205 colon; 100 µM,-69.1% (active)
same,growth,DU-145 prostate; 10 µM,107%
same,growth,DU-145 prostate; 100 µM,9.68% (active)
same,growth,K-562 leukemia; 10 µM,102%
same,growth,K-562 leukemia; 100 µM,-13.7% (active)
same,growth,MALME-3M melanoma; 10 µM,124%
same,growth,MALME-3M melanoma; 100 µM,-76.9% (active)
same,growth,MDA-MB-231 breast; 10 µM,104%
same,growth,MDA-MB-231 breast; 100 µM,-35.8% (active)
same,growth,RXF 393 renal; 10 µM,114%
same,growth,RXF 393 renal; 100 µM,-15.7% (active)
same,growth,SF-268 CNS; 10 µM,101%
same,growth,SF-268 CNS; 100 µM,0.593% (active)
same,growth,SF-295 CNS; 10 µM,97.3%
same,growth,SF-295 CNS; 100 µM,1.68% (active)
same,growth,SF-539 CNS; 10 µM,104%
same,growth,SF-539 CNS; 100 µM,-61.6% (active)
same,growth,UACC-257 melanoma; 10 µM,87.7%
same,growth,UACC-257 melanoma; 100 µM,40.5%
same,growth,M14 melanoma; 10 µM,92.6%
same,growth,M14 melanoma; 100 µM,-49.6% (active)
